Rv3671c protease: Rv3671c (M. tuberculosis) protease inhibition; AID 2606; inhibition, % at 5.96 µM; P9WHR9; 320,000 tested, 0.048% active; in the data active = inhibition above about 38%;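 note: extracellular domain of Rv3671c used as enzyme; 0% = enzyme with DMSO and 100% = no enzyme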
Target sequence (P9WHR9 whole entry, looked up, the tested form may be a part): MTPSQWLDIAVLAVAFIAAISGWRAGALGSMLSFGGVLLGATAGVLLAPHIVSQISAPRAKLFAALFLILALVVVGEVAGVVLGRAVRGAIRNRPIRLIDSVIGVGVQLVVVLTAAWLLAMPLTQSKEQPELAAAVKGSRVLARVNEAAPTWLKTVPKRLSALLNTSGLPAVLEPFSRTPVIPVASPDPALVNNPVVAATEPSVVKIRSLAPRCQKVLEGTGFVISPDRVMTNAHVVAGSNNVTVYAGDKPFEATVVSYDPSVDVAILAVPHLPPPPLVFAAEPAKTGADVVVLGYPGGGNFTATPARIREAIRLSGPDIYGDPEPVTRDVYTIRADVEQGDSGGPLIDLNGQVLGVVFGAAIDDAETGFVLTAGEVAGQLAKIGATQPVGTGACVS
Mtb FBA inh: Mtb fructose-bisphosphate aldolase inhibition. purified M. tuberculosis FBA, fluorescence read-out. 360,000 tested, 2.3% active. inhibition, % at 1 µM. P9WQA3; in the data active = inhibition above about 27%;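 note: 0% = vehicle and 100% = reference inhibitor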
GDH-TPI inh: inhibits GDH-TPI coupling enzymes, artifact for Mtb FBA screen. inhibition, % at 4.8 µM. GDH-TPI coupled enzyme counterscreen, NADH absorbance. 360,000 tested, 1.2% active; in the data active = inhibition above about 30%;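 note: 0% = DMSO wells and 100% = wells lacking the enzyme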
UGM FP inh: Mtb UDP-galactopyranose mutase inhibition. P9WIQ1. purified UGM, fluorescence polarization probe displacement. inhibition, % at 10 µM. 320,000 tested, 0.06% active. AID 504406; in the data active = inhibition above about 10%, passing the limit was not always enough
Active calls of the source: *; nt = no result given; + = active, no number. Hits are enriched below; roughly 3.5% of the tested compounds scored in any of these assays.

SMILES | Rv3671c protease | Mtb FBA inh | GDH-TPI inh | UGM FP inh
Cc1cc(C)nc(NS(=O)(=O)c2ccc(N/C=C/C(=O)c3ccc(Cl)cc3)cc2)n1 | -16.0 | 1.5 | 31.9* | nt
O=C(CSc1nc(-c2ccco2)cc(C(F)(F)F)n1)NCC1CCCO1 (centres undefined) | 4.0 | 0.5 | 31.4* | -0.2
O=C(O)C1CCc2sc3[nH]c(=S)n(-c4ccccc4)c(=O)c3c21 (centres undefined) | 1.4 | 4.5 | 33.8* | 2.1
Cc1nc(Cc2nnc(SCC(=O)N3c4ccccc4NC(=O)C3(C)C)o2)cs1 | nt | 0.8 | 8.2 | nt
COCCn1c(=NC(=O)c2cc3ccccc3oc2=O)sc2cc(S(N)(=O)=O)ccc21 | -2.9 | 1.9 | 49.3* | -4.4
CC(C)C(=O)N1CCN(c2ccccc2NC(=O)c2ccc3c(c2)OCCO3)CC1 | nt | -2.2 | 5.5 | nt
COc1ccc(C(=O)C2CCCN(C(=O)c3ccnn3C)C2)cc1OC (centres undefined) | 3.5 | 0.1 | -1.7 | -2.8
O=C(CCSc1nc(-c2ccco2)cc(C(F)(F)F)n1)NCC1CCCO1 (centres undefined) | -2.2 | -0.7 | 32.9* | -0.1
COc1cccc(/C=N/NC(=O)c2c(C)nc3ccc(Br)cn23)c1 | 3.3 | 1.7 | 12.7 | 1.5
CN(C(=O)c1cccc(NC(=O)Cc2ccc(NC(=O)C3CCCN(C(=O)C4CCC4)C3)cc2)c1)C1CCCCC1 (centres undefined) | nt | 5.7 | 1.0 | nt
O=C1NC(=O)C(=Cc2ccccc2[N+](=O)[O-])S1 | nt | -1.4 | 9.5 | nt
O=C(N/C(=C/c1ccc(Br)cc1)c1nc2ccccc2[nH]1)c1ccco1 | -12.7 | 4.8 | 31.8* | 1.5
CNc1oc(-c2cccc3ccccc23)nc1C#N | -8.8 | + | 12.9 | -1.7
CCCCc1nnc(NC(=O)c2ccc(N3CCCC3=O)cc2)s1 | 2.7 | 4.6 | 3.6 | 4.4
CC(C)Cn1c(N)c(C(=O)COC(=O)[C@@H]2CCCN2C(=O)c2cccs2)c(=O)n(C)c1=O | 2.4 | -4.2 | -11.0 | 0.8
CN(C)c1nc(N)c([N+](=O)[O-])c(NCc2ccccc2)n1 | -5.3 | 0.1 | 42.0* | 4.0
CCOc1ccc2[nH]c(=O)c(=O)[nH]c2c1 | 3.0 | 3.4 | 34.8* | 1.5
COc1cc(/C=N/Nc2nc3ccccc3s2)cc([N+](=O)[O-])c1O | 10.6 | 0.1 | 70.0* | -0.2
COc1ccc(NCc2ccc(OC)c(Cn3ccnc3)c2)c(OC)c1 | -0.7 | 3.9 | 0.6 | 1.4
N#Cc1c(-c2ccco2)cc(-c2cccnc2)nc1N | 1.8 | 180.7* | 20.3 | 6.6
Nc1ccc(-c2nc3cc(N)ccc3n2CCO)cc1 | -4.0 | + | 14.1 | -0.1
CCOC(=O)Nc1nc(-c2ccc(F)cc2F)cs1 | -6.8 | -4.2 | -2.6 | 0.5
COc1ccc(-c2nnc(-c3cc4c(ccc5ccccc54)oc3=O)o2)cc1 | -1.5 | 1.5 | -7.1 | 0.2
CCc1ccc2cc3c(cc2n1)C(=O)c1ccccc1-3 | nt | 2.8 | nt | nt
O=C(Oc1ccc2c3c(c(=O)oc2c1)CCC3)c1ccco1 | -5.9 | + | 7.5 | -0.6
SMILES | Rv3671c protease | Mtb FBA inh | GDH-TPI inh | UGM FP inh
Cc1cccn2c(=O)c3cc(C(=O)NCc4ccco4)c(=N)n(CCOCCO)c3nc12 | 10.9 | + | 16.4 | -1.8
O=C(CN1CCCC1)Nc1ccccc1Sc1ccc(Cl)cc1 | 1.5 | 0.7 | 4.9 | -2.3
Cc1ccc(C=NNc2nc3c([nH]2)c(=O)n(C)c(=O)n3C)cc1 | nt | 5.0 | 45.8* | nt
CCN(CC)c1ccc(/C=N/NC(=O)CC(C)C)cc1 | 1.5 | 19.1 | 21.4 | -0.1
N=c1c(C(=O)NCc2ccco2)cc2c(=O)n3ccccc3nc2n1CC1CCCO1 (centres undefined) | 1.3 | + | 19.8 | 0.1
COc1ccc(/C=C2/SC(=S)NC2=O)cc1OCc1ccccc1 | -34.2 | -0.7 | 18.6 | -1.8
COC(=O)N/N=C/c1cc(N=Nc2ccccc2)ccc1O | 8.1 | -5.7 | 38.3* | 1.4
CC1(C)CC(=O)C(C=Nc2ccccc2C(=O)O)=C(O)C1 | -4.6 | 13.0 | 42.5* | -1.1
c1ccc(-c2ccnc3ncnn23)nc1 | -5.6 | 3.1 | 6.0 | -1.2
CC1(C)S/C(=N/N=C/c2ccco2)NC1=O | 9.1 | -0.9 | 54.8* | -0.8
Cc1ccc(C(=O)N/C(=C\c2cn(C)c3ccccc23)C(=O)NCCCn2ccnc2)cc1 | -4.2 | -0.6 | 14.2 | -2.7
O=C(O)c1cccc(N2C(=O)c3ccc4c5c(ccc(c35)C2=O)C(=O)N(c2cccc(C(=O)O)c2)C4=O)c1 | -9.5 | -3.1 | 38.3* | 2.8
c1cncc(-c2nnc(-c3ccco3)o2)c1 | 6.2 | 113.7* | -2.1 | -1.4
Cc1nc2nc(C)c(NS(=O)(=O)c3ccc4c(c3)CCCC4)c(=O)n2[nH]1 | -5.5 | -0.4 | 0.0 | -2.1
CC(C)(C)c1ccc(-c2noc(CNC(=O)c3ccco3)n2)cc1 | 4.4 | 1.1 | 3.7 | 0.6
c1coc(C2=NC(c3ccco3)C(c3ccco3)N2)c1 (centres undefined) | nt | 49.5* | 1.4 | nt
CCc1nc2ccc(C(=O)NCCCN3CCCC3=O)cn2c1N(C)Cc1ccc(OC)cc1 | nt | -0.7 | 6.2 | nt
CC1(C)Cc2ccccc2-c2nc(NCCCO)[nH]c(=O)c21 | -1.7 | 199.8* | 11.4 | 2.4
COc1ccc(C2CC(c3cccs3)n3nc(N)nc3N2)cc1 (centres undefined) | 4.3 | 134.6* | 23.8 | 1.9
COc1ccc(C(=O)C2CCCN(Cc3cccn3-c3ccc(Cl)cn3)C2)c(OC)c1 (centres undefined) | -4.0 | -1.8 | 1.2 | 0.0
CSc1ccc(CN2CCC(Oc3ccc(C(=O)N4CCCC4)cc3)CC2)cc1 | -4.8 | 0.4 | -8.7 | 0.4
CCn1c(SCC(=O)OC(C)C)nnc1-c1ccccc1OC | 1.3 | 3.8 | -3.1 | -0.6
COc1ccccc1C(=O)NCCC(=O)NCc1ccccn1 | 1.2 | -3.6 | -3.2 | 0.0
Nc1nc2nccc(-c3ccco3)n2n1 | -2.9 | + | 21.1 | 1.9
COCCNC(=O)C1Cc2c(-c3cccc(NC(C)=O)c3)ccnc2O1 (centres undefined) | nt | 3.0 | 1.8 | nt
SMILES | Rv3671c protease | Mtb FBA inh | GDH-TPI inh | UGM FP inh
CCN(Cc1ccccc1)C(=O)CCS(=O)(=O)c1cc2c(cc1Cl)NC(=O)CO2 | 3.9 | -0.3 | 1.4 | 3.9
COc1cc(C2Nc3ccc4ccccc4c3C3=C2C(=O)CC(C)(C)C3)ccc1OCC(=O)O (centres undefined) | -3.7 | 121.3* | 1.5 | 2.8
CC1CCN(CCCNC(=O)c2coc3nc4ccccc4nc23)CC1 | -1.2 | + | 7.5 | -5.2
COCCNC(=O)C1(C)CCN(C(=O)c2ccc3sccc3c2)C1 (centres undefined) | nt | -0.1 | 3.6 | nt
CN1CCN(C(=O)c2ccc(-c3cnc4cccnn34)cc2)CC1 | nt | + | 3.5 | nt
Cc1cc(C)c(Nc2cc(S(=O)(=O)O)c(N)c3c2C(=O)c2ccccc2C3=O)c(C)c1 | 44.4* | -3.2 | 10.5 | -2.0

Screening results deposited in PubChem by several laboratories.
